Data on 49 compounds can be found in PubChem BioAssay (Tox21).

Where “and” joins values, the source holds several entries; their conditions need not be identical. Equal values may be shown once. Inconclusive results are not listed. A number with no mark means an inactive call. Calls of active or inactive are those of the source. The call rests on the fitted dose curve; in most records, active means well fitted cell-killing curve with a large enough effect in the repeat runs; inconclusive means weak or mixed curves, or effect the other way; inactive means flat fitted curve, though single readings scatter.

A short description of test [1]: cAMP Responsive Elements (CRE) small molecule antagonists, cell-based qHTS assay: qHTS cell viability counter screen (AID 2060913). Further: nearly all actives have a fitted effect of over 40% in size. The procedure, abridged:
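Viability of NKH477-stimulated (0.25 uM final) CRE-bla HEK293T cells is measured by CellTiter-Glo luminescence following 3 hrs compound exposure at 37 C.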

Test [2] in a line: cAMP Responsive Elements (CRE) small molecule agonists, cell-based qHTS assay: qHTS cell viability counter screen (AID 2060914).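 Further: viability read after 3 h of compound exposure; nearly all actives have a fitted effect of over 50% in size.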 The procedure, abridged: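 CRE-bla HEK 293T cells, plated 18 h at 37 °C, were exposed to compounds for 3 h at 37 °C/5% CO2. Viability was then measured in the same wells by CellTiter-Glo luminescence after 30 min at room temperature.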
A general note: Quantitative high-throughput screening tests each substance at several concentrations.
On the % scale 0 is the no-effect control and ±100 the full control effect; potency means the concentration at half of the fitted maximal effect.

In the case of `CCCCC(CC)COC(=O)COc1ccc(Cl)cc1Cl` (stereo not drawn), the Potency entry in test [1] and in test [2] was “inactive” each time.

With `C=C(C)C1CC=C(C)C(OC(C)=O)C1` (stereo not drawn), the Potency entry in test [1] and in test [2] was “inactive” throughout.

For `C#CC(O)C(CC)CCCC` (stereo not drawn), the Potency result in test [1] and in test [2] was “inactive” in each case.

Take `CCCCCCCCCCOS(=O)(=O)O`: the Potency entry in test [1] and in test [2] was “inactive” in each case.

`O=C(CCN1CCC(c2ccccc2)C1)c1ccc2c(c1)OCCO2` (stereo not drawn): the Potency entry in test [1] and in test [2] was “inactive” each time.

With `NC(=O)C(=O)N/N=C/c1ccc([N+](=O)[O-])o1`, the Potency result in test [1] and in test [2] was “inactive” throughout.

On to `N[C@H](C(=O)O)c1ccc(O)cc1`, for which, in test [1], the viability change, negative = cytotoxic was 2.5% [at 18.9 µM]. The activity change, negative = cytotoxicity in test [2] was -13.1% [at 18.9 µM].

In the case of `COc1nccnc1NS(=O)(=O)c1ccc(N)cc1`, the Potency entry in test [1] and in test [2] was “inactive” each time.

As to `CC(=O)Oc1c(C)c(C)c2c(c1C)CC[C@@](C)(CCC[C@H](C)CCC[C@H](C)CCCC(C)C)O2`, the Potency entry in test [1] and in test [2] was “inactive” each time.

For `C[C@@H]1C[C@H]2[C@@H]3C[C@H](F)C4=CC(=O)C(Cl)=C[C@]4(C)[C@@]3(F)[C@@H](O)C[C@]2(C)[C@@]1(O)C(=O)CO`, the Potency result in test [1] and in test [2] was “inactive” in each case.

For `O=C(/C=C/c1ccc(O)c(O)c1)O[C@@H]1C[C@](O)(C(=O)O)C[C@@H](O)[C@H]1O`, the Potency result in test [1] and in test [2] was “inactive” throughout.

As for `CC1(C)CC(N)CC(C)(CN)C1` (stereo not drawn), the Potency entry in test [1] and in test [2] was “inactive” in each case.

Take `CC(=O)OCC=C(C)C`: the Potency result in test [1] and in test [2] was “inactive” in each case.

`C=COCC1CCC(COC=C)CC1` (stereo not drawn): the Potency result in test [1] and in test [2] was “inactive” in each case.

Consider `C#Cc1ccc(-c2ccccc2F)cc1`, for which the Potency result in test [1] and in test [2] was “inactive” throughout.

In the case of `CC(=O)OC(C)c1ccccc1` (stereo not drawn), the Potency entry in test [1] and in test [2] was “inactive” in each case.

As for `COC(OC)(C(=O)c1ccccc1)c1ccccc1`, the Potency result in test [1] and in test [2] was “inactive” each time.

Consider `CCC(C)(O)CCCC(C)C` (stereo not drawn), for which the Potency result in test [1] and in test [2] was “inactive” in each case.

As for `CCCCCCCCCCCCOC(C)=O`, the Potency entry in test [1] and in test [2] was “inactive” throughout.

Turning to `CC(=O)OC(C)C[N+](C)(C)C` (stereo not drawn), the Potency entry in test [1] and in test [2] was “inactive” throughout.

On to `CCc1nc(N)nc(N)c1-c1ccc(Cl)cc1`, for which the Potency entry in test [1] and in test [2] was “inactive” throughout.

On to `CCN(CC)c1ccc2c(-c3ccccc3C(=O)O)c3ccc(=[N+](CC)CC)cc-3oc2c1`, for which the Potency result in test [1] and in test [2] was “inactive” in each case.

For `Cc1c(C(N)=O)cc([N+](=O)[O-])cc1[N+](=O)[O-]`, the Potency result in test [1] and in test [2] was “inactive” in each case.

As for `COc1ccc(N)c([N+](=O)[O-])c1`, the Potency result in test [1] and in test [2] was “inactive” each time.

Consider `CC(C)(C)NCC(O)COc1ccc(NC(=O)NC2CCCCC2)cc1` (stereo not drawn), for which the Potency result in test [1] and in test [2] was “inactive” each time.

For the compound `CC(C)CCCC(=O)O`, the Potency result in test [1] and in test [2] was “inactive” in each case.

For `CCCCNc1c(C(=O)OCC)c(C)nc2c1cnn2CC`, the Potency result in test [1] and in test [2] was “inactive” in each case.

Take `O=C1OC(=O)c2ccccc21`: the Potency entry in test [1] and in test [2] was “inactive” in each case.

As to `O=C1[C@H]2CCCC[C@H]2C(=O)N1CCCCN1CCN(c2nsc3ccccc23)CC1`, the Potency result in test [1] and in test [2] was “inactive” in each case.

With `CCN(CC)CCOC(=O)c1ccc(N)cc1`, the Potency entry in test [1] and in test [2] was “inactive” in each case.

Regarding `CCC1(CO)COCOC1`, the Potency result in test [1] and in test [2] was “inactive” in each case.

Turning to `O=C(Nc1ccc(Cl)cc1)Nc1ccc(Cl)c(C(F)(F)F)c1`, the Potency in test [1] was 26.6 µM (active); in test [2] it was 23.7 µM (active).

Turning to `CCOC(=O)[C@H](CCc1ccccc1)N[C@@H](C)C(=O)N1C(=O)N(C)C[C@H]1C(=O)O`, the Potency result in test [1] and in test [2] was “inactive” in each case.

Regarding `CCCCCCCCO[C@@H]1O[C@H](CO)[C@@H](O)[C@H](O)[C@H]1O`, the Potency result in test [1] and in test [2] was “inactive” in each case.

On to `CC(C)(C)CC(C)(C)c1ccc(OCCOCC[N+](C)(C)Cc2ccccc2)cc1`, for which the Potency in test [1] was 27.3 µM (active) and 29.8 µM (active); in test [2], 54.4 µM (active) and 29.8 µM (active).

As to `Nc1ccn([C@H]2CC[C@@H](CO)O2)c(=O)n1`, the Potency entry in test [1] and in test [2] was “inactive” in each case.

As for `C1COCO1`, the Potency entry in test [1] and in test [2] was “inactive” in each case.

With `CN(C)CCCN1c2ccccc2Sc2ccc(Cl)cc21`, the Potency result in test [1] and in test [2] was “inactive” in each case.

Consider `Nc1nc2c(ncn2CCC(CO)CO)c(=O)[nH]1`, for which the Potency result in test [1] and in test [2] was “inactive” each time.

Consider `COc1ccc(CCC(C)=O)cc1`, for which the Potency entry in test [1] and in test [2] was “inactive” each time.

In the case of `Nc1ccn([C@@H]2O[C@H](CO)[C@@H](O)C2O)c(=O)n1` (stereo partly drawn), the Potency entry in test [1] and in test [2] was “inactive” each time.

With `O=C(O)c1cc(Cl)cc([N+](=O)[O-])c1Cl`, the Potency result in test [1] and in test [2] was “inactive” each time.

In the case of `CCOC(=O)N1CCC(n2c(=O)[nH]c3cc(Cl)ccc32)CC1`, the Potency entry in test [1] and in test [2] was “inactive” in each case.

In the case of `CS(C)=O`, the Potency entry in test [1] and in test [2] was “inactive” in each case.

`O=C1OC(=O)c2cc(-c3ccc4c(c3)C(=O)OC4=O)ccc21`: the Potency result in test [1] and in test [2] was “inactive” each time.

With `CCCc1ccccc1O`, the Potency result in test [1] and in test [2] was “inactive” each time.

Regarding `CC1=CCC(O)(C(C)C)CC1` (stereo not drawn), the Potency entry in test [1] and in test [2] was “inactive” each time.

Consider `CCCCNc1ccc(C(=O)OCCN(C)C)cc1`, for which the Potency result in test [1] and in test [2] was “inactive” each time.

In the case of `COc1ccc2cc1Oc1ccc(cc1)C[C@H]1c3c(cc4c(c3Oc3cc5c(cc3OC)CCN(C)[C@@H]5C2)OCO4)CCN1C`, the Potency result in test [1] and in test [2] was “inactive” in each case.
